ELG1 DNA repair: blocks ELG1-dependent DNA repair in HEK293T cells; HEK293T ELG1-luciferase reporter, luminescence, 16 h; DNA damage induced by 5-fluorouridine; 330,000 compounds, 2.3% hits; Potency, µM (titrated, usually from 46.1 µM), for inactives: at the highest dose activity change, negative = inhibition, most hits filed as inhibitors; also: % is scaled to controls: 0 for no effect and ±100 for the full control effect; nearly all actives have a fitted effect of over 55% in size
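DMSO vehicle served as the neutral condition. Each well held 2,000 cells given 5-fluorouridine plus compound; after 16 hr at 37 °C/5% CO2, ONE-Glo was added and luciferase measured 30 min later.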
Nrf2 inh: inhibitors of Nrf2 signaling | A549 ARE-Fluc reporter, luciferase luminescence, 18-24 h | Potency, µM (series often up to 46 µM), without a hit: at the highest dose activity change, negative = inhibition, usual class: inhibitors | 360,000 compounds, 2.1% hits | AID 504444; also: % is scaled to controls: 0 for no effect and ±100 for the full control effect; nearly all actives have a fitted effect of over 60% in size
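Reporter: ARE-Fluc in A549. Exposure: 18-24 h, 37 °C, 5% CO2, 5% FBS OPTI-MEM. Readouts: fluorescent cytotoxicity (CellTiter-Fluor), then luminescent Nrf2 signal after BugLite.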
Nrf2 activator: Nrf2 pathway activation. AREc32 ARE-luciferase reporter (MCF7-derived line), luminescence, 24 h. Potency, µM (series often up to 46.1 µM), for the others: at the highest dose activation, actives largely listed as activators. 410,000 compounds, 0.31% hits. AID 624171; also: % of control where 0% means no effect; nearly all actives have a fitted effect of over 65% in size
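Nrf2 activation is followed as ARE-luciferase induction in the AREc32 line after one day of compound treatment; luminescence is read with Steady-Glo.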
A549 tox: kills or reduces viability of A549 cells in Nrf2 counter-screen | A549 ARE-Fluc cells, CellTiter-Fluor viability, 18-24 h | Potency, µM (series often up to 46 µM), for the others: at the highest dose activity change, negative = cytotoxicity, actives largely listed as inhibitors | 390,000 compounds, 0.16% hits; also: % is scaled to controls: 0 for no effect and ±100 for the full control effect
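Cytotoxicity counterscreen: CellTiter-Fluor fluorescence was measured in A549 ARE_Fluc cells after 18-24 h of compound exposure in a concentration series. The subsequent BugLite luminescent read reports ARE-luciferase activity.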
Starred values were filed as active, the others as inactive; ? = inconclusive; · = not tested or not shown; ! = not confirmed by another sample; [ ] = another dose, or the depositor's remark. In the library only some 3.7% were active in any assay of this set; here they are far more common. Calls follow the shape of the dose curve; as a rule, active = well fitted curve in the direction sought with a large enough effect; inconclusive = small, poorly fitted or top-dose-only effect, or another doubt; inactive = no such curve, though single readings can be large; an effect the other way counts as inactive or inconclusive. Potency is read from the fitted curve at half-maximal effect.

SMILES	ELG1 DNA repair	Nrf2 inh	Nrf2 activator	A549 tox
O=C(CCC1CCCC1)c1c(O)c2ccccc2oc1=O	18%	21µM*	6%	?
O=C(Nc1ccc2oc(-c3cccnc3)nc2c1)c1ccc(-c2cccc(Cl)c2)o1	·	?	4%	1%
c1ccc(-c2[nH]c(-c3ccccc3)[n+](CC3CO3)c2-c2ccccc2)cc1 (configuration not stated)	23µM*	?	3%[9.22 µM]	2%
COC(=O)C1=C(c2ccc(-c3ccccc3)c(F)c2)C[C@@H]2CC[C@H]1N2C(=O)NCCO	-3%	-25%	-1%	0%
C=CCn1c(O)c(C=Nc2ccc(N(CC)CC)cc2)c(=O)[nH]c1=O	?	3.3µM*	5%	-11%
CC(C)n1c(=O)c(C=Nc2cccc([N+](=O)[O-])c2)c(O)n(CCc2ccccc2)c1=O	?	-16%	11µM*	-19%
CC(C)C(=O)c1cn(Cc2ccc(C#N)cc2)c2ccccc12	18µM*	-9%	4%	7%
CC(=O)O[C@@H]1CC[C@]2(C)C3CC[C@@]4(C)C(C[C@@H](O)[C@@H]4O)C3[C@@H](OC(C)=O)C[C@H]2C1 (some centres not stated)	-13%	-20%	0%	-1%
O=C1c2ccccc2-c2cc3ccccc3cc21	·	?	3.2µM*	-2%
O=C(N/N=C/c1cc(Br)c(Br)s1)c1ccncc1	?	18µM*	0%	-11%
CCOP(=O)(OCC)/C(C#N)=C/c1ccc(-c2ccc(F)cc2F)o1	?	-29%	0%	-12%
COC(=O)C1=C(c2cc3ccccc3s2)C[C@@H]2CC[C@H]1N2C(=O)NCC1CC1	·	18µM*	1%	-15%
CCCOP(=O)(OCCC)C(Nc1ccc(C(C)C)cc1)c1ccc([N+](=O)[O-])cc1 (configuration not stated)	?	?	3%	-23%
CN(CC1COc2ccccc2O1)c1nc(-c2cccnc2)nc2ccccc12 (configuration not stated)	16µM*	?	5%	?
CCc1ccc(-n2nc(C)c3c(C(=O)NCCc4ccc(OC)c(OC)c4)cc(C)nc32)cc1	·	23µM*	7%	-13%
CN(C)C(=O)Oc1cccc([N+](C)(C)C)c1	22%	6.5µM*!	1%	-1%
CCC(=NCc1ccco1)c1c(O)n(C)c(=O)n(C)c1=O	-15%	?	7%	-10%
COc1cc2c3cc1Oc1c(OC)c(OC)cc4c1[C@H](Cc1ccc(cc1)Oc1cc(ccc1O)C[C@H]3N(C)CC2)N(C)CC4	19%	-11%	4%	13µM*
Cc1cn2c(=O)cc(COC(=O)c3ccccc3F)nc2s1	·	?	4%	1%
CCc1cccc(NC(=O)C2CCN(S(=O)(=O)c3ccc(Br)s3)CC2)c1	·	?	6%	-11%
Cc1ccc(N2CCN(C(=O)C3CCC(CNS(=O)(=O)c4ccc(Br)s4)CC3)CC2C)cc1 (configuration not stated)	·	9.2µM*	4%	1%
CCCCn1c(=O)c(C=Nc2cc([N+](=O)[O-])ccc2OC)c(O)n(CCCCl)c1=O	21µM*	2%	10%	0%
CCC1(O)C(=O)OCc2c1cc1n(c2=O)Cc2cc3c(N)cccc3nc2-1 (configuration not stated)	·	0.82µM*	-2%	?
COc1cc2cc(c1Cl)N(C)C(=O)CC(OC(=O)C(C)N(C)C(C)=O)C1(C)OC1C(C)C1CC(O)(NC(=O)O1)C(OC)C=CC=C(C)C2 (configuration not stated)	·	?	-1%	-18%
Cc1ccc(NC(=O)CN2C(=O)CN=C(c3ccccc3)c3ccccc32)cc1Cl	·	·	0%	?
SMILES	ELG1 DNA repair	Nrf2 inh	Nrf2 activator	A549 tox
O=C1/C(=C/c2ccccc2)C[C@@]2(O)[C@H]3Cc4ccc(O)c5c4[C@@]2(CCN3CC2CC2)C1O5 (some centres not stated)	18µM*	12µM*	-4%	?
C#CCOc1ccc2c(c1)c(C(C)=O)c(C)n2Cc1ccccc1	21µM*	?	0%	-2%
COC(=O)C1=C(c2ccc(-c3ccccc3)c(F)c2)C[C@@H]2CC[C@H]1N2C(=O)NCc1ccco1	?	15µM*	0%	-19%
COc1ccc(C2=CCC3CCCCN3C2)cc1OC (configuration not stated)	?	14%	0%	-6%
Cc1ccc2c(c1)C1CN(C)CCC1N2C(=O)Nc1ccc(Cl)cc1 (configuration not stated)	?	7%	2%	-22%
Cc1ccc(-n2c(/C=C/c3cc(Br)cs3)nc3ccccc3c2=O)cc1C	·	·	0%	-11%
CCOC(=O)c1cc2cc(OC)ccc2n1C1CCN(Cc2ccccc2)CC1	·	·	4%	·
Cc1oc(-c2ccc(Cl)cc2)nc1CN1CCC(C(=O)NCCCN2CCN(c3cccc(Cl)c3)CC2)CC1	·	?	4%	-9%
c1ccc(-c2cc(-c3ccccc3)[n+](-c3ccccc3)c(-c3ccccc3)c2)cc1	2.3µM*	?	-3%	?
CC(=O)OC1CCC2(C)C(CCC3C2CC(=O)C2(C)C3CC(N3CC3)C2C(C)=O)C1 (configuration not stated)	·	14%	?	18µM*
Nc1ccc2ccc3cccc[n+]3c2c1	-7%	13µM*	4%	?
O=C1NCCOC(=O)[C@H](Cc2ccc(F)cc2)CC/C=C/C[C@H]1CC(=O)N(CCO)Cc1ccccc1	?	-2%	1%	14%
N#Cc1cc2c(nc1SCC(=O)Nc1ccc(OC(F)(F)F)cc1)C1CCN2CC1	·	·	-1%	6%
CCOC(=O)[C@]12Cc3c(cc(OC)c(OC)c3OC)[C@H]1N(C(C)C)C(=O)c1cc(OC)ccc12	·	·	-3%	·
O=C(Nc1ccc(Oc2ccc(Cl)cc2)c(Cl)c1)c1cc(I)cc(I)c1O	6%	?	0%	?
CCOC(=O)C1=C(CN2CCN(c3ccc(C)cc3C)CC2)NC(=O)NC1c1ccc(OC)cc1 (configuration not stated)	·	15µM*	-1%	-29%
CCOC(=O)c1ccc(-[n+]2c(-c3ccccc3)cc(-c3ccccc3)cc2-c2ccccc2)cc1	?	-24%	0%	-1%
COC(=O)C1=C(c2ccc(OC(F)(F)F)cc2)C[C@@H]2CC[C@H]1N2C(=O)N1CCC(C)CC1	1%	18µM*	4%	-7%

High-throughput results from PubChem BioAssay.
